Measured values: PubChem BioAssay
The source made the active and inactive calls.

Tests used:
[1] = test system: Plasmodium falciparum Sir2 (PF13_0152, Sir2A); assay: Plasmodium falciparum Sir2A binding compounds – biochemical, small-molecule microarray, 635 nm fluorescence, primary screen (AID 1098); settings: fluorescence 635 nm, higher = more signal;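 further: score merges spot fluorescence intensity with its signal-to-noise ratio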
[2] = probe aDKK1 binding to arrayed compounds – biochemical, biotinylated probe, 635/667 nm fluorescence, primary screen (AID 1099); settings: small-molecule microarray, higher = more signal;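 further: score merges 667nm spot fluorescence with signal to noise across triplicate slides; reference of the scale not given here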
[3] = probe aCHRDL2 binding to arrayed compounds – biochemical, biotinylated probe, 635/667 nm fluorescence, primary screen (AID 1100); settings: small-molecule microarray, higher = more signal
[4] = change in splice reporter luminescence, either direction, cell-based, HEK293, spliceosome inhibition project, primary screen (AID 1101); settings: HEK293 splicing luciferase reporter, 24 h, higher = more signal, called active from +8 up or from −8 down;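 further: HEK293 cells carrying a splicing-competent luciferase reporter gene; test concentration not given here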
[5] = target: Fibroblast growth factor 10 (Homo sapiens) (UniProt O15520); assay: compounds binding fibroblast growth factor 10 – biochemical, small-molecule microarray, 635 nm fluorescence, primary screen (AID 1102); settings: FGF10 binding, fluorescence 635 nm, higher = more signal
[6] = test system: glycogen synthase kinase-3 (GSK3A per assay name; protocol says GSK3B); assay: compounds binding glycogen synthase kinase-3 – biochemical, small-molecule microarray, 635 nm fluorescence, GSK3A, primary screen (AID 1103); settings: fluorescence 635 nm, higher = more signal; further: the record names both GSK3A and GSK3B
[7] = target: Epidermal growth factor receptor (Homo sapiens) (UniProt P00533); assay: compounds binding epidermal growth factor receptor – biochemical, small-molecule microarray, 635 nm fluorescence, primary screen (AID 1104); settings: EGFR binding, higher = more signal;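 further: score merges 667 nm emission intensity with spot signal to noise over triplicate slides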
[8] = target: Follistatin-related protein 3 (Homo sapiens) (UniProt O95633); assay: compounds binding follistatin-related protein 3 – biochemical, small-molecule microarray, 635 nm fluorescence, primary screen (AID 1105); settings: FSTL3 binding, higher = more signal;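 further: score merges emission near 667 nm and signal to noise per printed spot across three slides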
[9] = target: Dickkopf-related protein 1 (Homo sapiens) (UniProt O94907); assay: small molecules binding DKK1 protein – biochemical, small-molecule microarray, 635 nm fluorescence scan, primary screen (AID 1106); settings: higher = more signal;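 further: score merges emission near 667 nm with signal to noise over three replicate slides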
[10] = test system: Inhibin beta A chain (activin A); assay: small molecules binding activin A – biochemical, small-molecule microarray, 635 nm fluorescence scan, primary screen (AID 1107); settings: INHBA, higher = more signal;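 further: mouse activin A protein probed at 4.33 µg/mL on printed slides; score merges bound-protein fluorescence near 667 nm with spot signal-to-noise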

Sequence of Epidermal growth factor receptor (Homo sapiens) (P00533 whole entry, looked up): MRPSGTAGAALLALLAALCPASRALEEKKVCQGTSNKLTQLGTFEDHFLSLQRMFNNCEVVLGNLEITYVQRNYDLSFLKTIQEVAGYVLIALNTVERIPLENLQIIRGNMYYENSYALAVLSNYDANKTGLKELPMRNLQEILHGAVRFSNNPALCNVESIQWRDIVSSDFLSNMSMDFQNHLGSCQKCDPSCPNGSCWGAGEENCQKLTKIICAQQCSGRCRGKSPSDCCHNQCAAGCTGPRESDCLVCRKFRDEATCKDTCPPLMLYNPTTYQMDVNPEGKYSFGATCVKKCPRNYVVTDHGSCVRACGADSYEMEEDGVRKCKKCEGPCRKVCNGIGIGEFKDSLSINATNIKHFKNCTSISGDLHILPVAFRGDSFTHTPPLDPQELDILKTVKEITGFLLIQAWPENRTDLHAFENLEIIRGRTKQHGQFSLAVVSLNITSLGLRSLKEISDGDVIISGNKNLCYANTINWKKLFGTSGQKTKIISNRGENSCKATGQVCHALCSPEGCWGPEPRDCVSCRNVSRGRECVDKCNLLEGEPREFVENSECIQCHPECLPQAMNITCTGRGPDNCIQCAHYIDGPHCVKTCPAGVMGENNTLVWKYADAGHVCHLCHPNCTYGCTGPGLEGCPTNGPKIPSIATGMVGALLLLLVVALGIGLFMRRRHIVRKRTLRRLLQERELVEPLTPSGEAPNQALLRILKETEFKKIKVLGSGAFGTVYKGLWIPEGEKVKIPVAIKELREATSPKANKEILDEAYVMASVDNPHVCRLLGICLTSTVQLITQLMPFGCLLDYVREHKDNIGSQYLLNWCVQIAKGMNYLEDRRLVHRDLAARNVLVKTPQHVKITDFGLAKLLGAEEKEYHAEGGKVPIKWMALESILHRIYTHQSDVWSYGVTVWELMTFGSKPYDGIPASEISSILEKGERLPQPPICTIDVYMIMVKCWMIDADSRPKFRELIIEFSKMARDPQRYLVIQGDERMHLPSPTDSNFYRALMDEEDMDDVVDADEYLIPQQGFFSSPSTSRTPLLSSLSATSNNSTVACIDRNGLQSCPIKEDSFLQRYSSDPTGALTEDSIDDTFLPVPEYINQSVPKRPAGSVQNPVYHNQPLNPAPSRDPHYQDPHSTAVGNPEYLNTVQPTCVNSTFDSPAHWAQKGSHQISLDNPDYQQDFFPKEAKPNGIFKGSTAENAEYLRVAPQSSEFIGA
Sequence of Follistatin-related protein 3 (Homo sapiens) (O95633 whole entry, looked up): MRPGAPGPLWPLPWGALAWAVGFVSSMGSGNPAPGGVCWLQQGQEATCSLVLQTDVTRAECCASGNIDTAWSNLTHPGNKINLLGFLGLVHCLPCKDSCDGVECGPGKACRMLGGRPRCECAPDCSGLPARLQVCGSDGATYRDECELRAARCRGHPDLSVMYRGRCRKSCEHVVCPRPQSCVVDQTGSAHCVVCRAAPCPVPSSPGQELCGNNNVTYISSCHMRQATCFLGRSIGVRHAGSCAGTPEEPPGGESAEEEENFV
Sequence of Fibroblast growth factor 10 (Homo sapiens) (O15520 whole entry, looked up): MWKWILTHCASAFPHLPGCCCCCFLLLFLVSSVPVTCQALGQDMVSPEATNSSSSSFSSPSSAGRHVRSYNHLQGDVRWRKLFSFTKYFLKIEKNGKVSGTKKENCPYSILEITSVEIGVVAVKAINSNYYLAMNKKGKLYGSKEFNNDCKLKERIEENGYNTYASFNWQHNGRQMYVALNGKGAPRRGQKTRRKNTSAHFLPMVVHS
Sequence of Dickkopf-related protein 1 (Homo sapiens) (O94907 whole entry, looked up): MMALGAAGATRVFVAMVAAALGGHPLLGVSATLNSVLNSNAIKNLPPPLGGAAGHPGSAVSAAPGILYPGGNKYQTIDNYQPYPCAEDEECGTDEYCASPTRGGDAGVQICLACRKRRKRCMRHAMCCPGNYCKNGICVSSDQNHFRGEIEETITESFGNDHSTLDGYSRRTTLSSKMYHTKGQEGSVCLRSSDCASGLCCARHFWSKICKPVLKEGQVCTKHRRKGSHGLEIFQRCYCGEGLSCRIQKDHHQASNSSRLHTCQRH

| SMILES | composite z-score [1] | composite z-score [2] | composite z-score [3] | z-score [4] | composite z-score [5] | composite z-score [6] | composite z-score [7] | composite z-score [8] | composite z-score [9] | composite z-score [10] |
| --- | --- | --- | --- | --- | --- | --- | --- | --- | --- | --- |
| C=C(/C(=C/C[C@@H](OC(C)=O)c1ccc(CO)o1)c1cnc2ccccc2c1)C(C)C | 1.18 | -0.198 | -0.541 | -0.541 (inactive) | 1.66 | 1.32 | 0.792 | 1.45 | 1.24 | 1.39 |
| O=C1O[C@H](c2ccccc2)[C@H](c2ccccc2)N2[C@H]1[C@@H](C(=O)NC[C@H](O)c1ccccc1)[C@]1(C(=O)Nc3ccc(C#CC4=CCCCC4)cc31)[C@H]2c1ccc(O)cc1 | 1.29 | 0.137 | 0.176 | -2.1 (inactive) | 1.3 | 1.29 | 0.57 | 1.33 | 0.542 | -0.201 |
| CCCNC(=O)[C@@]1(C)c2ccccc2C(=O)N(Cc2cc(C(F)(F)F)cc(C(F)(F)F)c2)[C@H]1c1ccc(CO)cc1 | 0.0609 | 0.21 | 0.608 | -0.542 (inactive) | -0.0617 | -0.196 | -0.708 | -0.808 | -0.408 | -0.605 |
| C=CCN1C(=O)[C@@]2(O[C@@H](CCO)[C@H]([Si](C)(C)c3ccc(OC)cc3)[C@H]2C)c2cc(N3C(=O)COc4ccccc43)ccc21 | 1.16 | -0.447 | -0.0458 | -3.26 (inactive) | 0.993 | 0.324 | -0.289 | 0.193 | -0.609 | -0.145 |
| C=CCN1Cc2ccccc2C[C@]2(N=C(c3ccc(OCCCO)cc3)O[C@@H]2c2ccccc2)C1=O | 0.761 | -0.0119 | 0.311 | -1.44 (inactive) | 1.08 | 1.29 | 0.734 | 1.25 | 0.838 | 1.31 |
| [N-]=[N+]=Nc1ccccc1[C@@H]1OC(c2ccc(OCCCO)cc2)=N[C@]1(CCS(=O)(=O)c1ccccc1)C(=O)O | 1.25 | 0.541 | 0.54 | -1.27 (inactive) | 1.11 | 1.29 | 0.452 | 1.44 | 0.227 | 1.31 |
| [N-]=[N+]=Nc1ccccc1[C@@H]1OC(c2ccc(OCCCO)cc2)=N[C@]1(CCS(=O)(=O)c1ccccc1)C(=O)N1CCCCC1 | 1.39 | 1.63 | 1.41 | -0.261 (inactive) | 1.05 | 0.85 | 0.098 | 0.811 | -0.423 | 1.36 |
| CO[C@H]1O[C@H](CO)[C@@H](OC(=O)Nc2ccccc2-c2ccccc2)[C@H](OC(=O)Nc2ccccc2-c2ccccc2)[C@H]1OC(=O)Nc1ccccc1-c1ccccc1 | 1.54 | 0.677 | 0.607 | -0.316 (inactive) | 1.4 | 1.35 | 0.197 | 1.36 | 0.289 | 0.628 |
| COCCOC(=O)N1C(=O)[C@@]2(c3cc(C#CCCO)ccc31)[C@H](c1ccc(O)cc1)N1[C@H](c3ccccc3)[C@H](c3ccccc3)OC(=O)[C@H]1[C@@H]2C(=O)N1CCCCCCC1 | 1.4 | 1.51 | 0.885 | 0.242 (inactive) | 1.13 | 1.26 | 0.483 | 1.39 | 0.771 | 1.59 |
| O=C(NCc1ccccc1)[C@@H]1c2ccccc2C(=O)N(Cc2cc(F)cc(C(F)(F)F)c2)[C@H]1c1ccc(CO)cc1 | 1.09 | 0.125 | 0.519 | -0.945 (inactive) | 0.29 | 0.243 | -0.0881 | 0.588 | -0.0135 | 0.517 |
| Cc1ccc(S[C@]2(C(=O)NCC(F)(F)F)CC(=O)N(C3Cc4ccccc4C3)[C@@H]2c2ccc(CO)cc2I)cc1 | 1.08 | 0.599 | 1.19 | -0.426 (inactive) | -1.02 | -1.3 | -1.51 | -1 | -2.11 | 0.554 |
| CCN(CC)c1ccc(N2CC=CC34O[C@@H]5/C=C\CCC(C)OC(=O)C5[C@H]3C(=O)N(CCCCCCO)[C@@H]4C2=O)cc1 (stereo not given in full) | 0.586 | -0.331 | 0.0224 | 0.449 (inactive) | -0.0455 | -0.624 | -0.782 | -0.622 | -0.471 | 1.04 |
| COC(=O)[C@@]1(Cc2ccc(F)cc2)[C@H]2c3cc(C(=O)N(C)C)n(CCCNc4ccc(C(F)(F)F)cc4Cl)c3C[C@H]2CN1C(=O)c1ccccc1 | 1.08 | 1.4 | 1.38 | -1.75 (inactive) | 0.808 | 1.29 | -0.19 | 1.2 | -0.667 | -0.0131 |
| CCCCCN1CC=CC23O[C@@H]4C=CCCOC(=O)C4[C@H]2C(=O)N(CCCO)[C@@H]3C1=O (stereo not given in full) | 1.06 | -0.117 | -0.141 | -0.588 (inactive) | -0.0549 | -0.452 | -0.928 | -0.344 | 0.0124 | -0.166 |
| C=CCOC(=O)[C@@H]1[C@H]2C(=O)O[C@H](c3ccccc3)[C@H](c3ccccc3)N2[C@H](c2ccc(OCCOC(=O)[C@H]3C[C@H]4C(=O)N[C@@H](Cc5ccccc5)C(=O)N4[C@H]3c3ccc(O)cc3)cc2)[C@@]12C(=O)Nc1ccc(I)cc12 | 1.54 | 0.232 | 0.163 | 0.00712 (inactive) | 1.22 | 1.33 | 0.906 | 1.29 | 1.26 | -0.418 |
| CC(=O)NCCCC[C@@H]1NC(=O)[C@@H]2C[C@H](C(=O)NCc3ccc(F)cc3)[C@H](c3ccc(O)cc3)N2C1=O | 1.51 | -0.239 | -0.072 | -0.661 (inactive) | 0.784 | 0.767 | 0.0059 | 0.177 | 0.592 | 0.0015 |
| O=C1NC(=O)C2C1C=CC(C(O)c1cccs1)N2Nc1ccccn1 (stereo not given) | 0.809 | 0.53 | 0.601 | 0.566 (inactive) | 0.797 | 0.182 | 0.727 | 0.292 | 0.283 | 0.538 |
| CN1C(=O)C2C=CC(C(O)c3ccc(Br)cc3)N(Nc3ccccc3)C2C1=O (stereo not given) | -0.186 | 0.528 | 1.03 | 1.11 (inactive) | -0.583 | -1.21 | -1.3 | -1.09 | -1.49 | 1.12 |
| CCCC[C@@H]1C[C@H]1[C@@H](NC(=O)c1ccccc1)c1ccccc1 | -0.563 | 0.599 | 0.781 | 0.308 (inactive) | -0.232 | -0.949 | -0.151 | 0.227 | -0.256 | 0.582 |
| CS(=O)(=O)CCOC(=O)C1=CC(c2ccc(CO)cc2)=CC(c2cccs2)N(Cc2cccc(OC(F)(F)F)c2)C=C1C(=O)OCCS(C)(=O)=O (stereo not given) | 0.472 | 0.15 | 0.211 | -0.164 (inactive) | 1.02 | 0.88 | 0.084 | 0.919 | 0.353 | 1.33 |
| COC(=O)[C@@]1(Cc2ccc(F)cc2)[C@H]2c3cc(C(=O)N4CCCC4)n(CCc4ccc(OC)c(Br)c4)c3C[C@H]2CN1C(=O)c1ccccc1 | 0.972 | 1.55 | 1.52 | -2.23 (inactive) | 0.68 | 1.33 | -0.0295 | 1.22 | -0.813 | 0.475 |
| CCN(CC)c1ccc(N2CC=CC34O[C@@H]5C=CCOC(=O)[C@@H]5[C@H]3C(=O)N(CCCCCO)[C@@H]4C2=O)cc1 (stereo not given in full) | 1.85 | -0.0647 | 0.682 | 0.223 (inactive) | 0.126 | -0.453 | -1.53 | -1.22 | -0.413 | 1.1 |
| COCC1C2CC[C@H]3C(OCc4ccc(F)cc4C(F)(F)F)OC[C@]4(C)[C@H]3C2=C(CN4C(=O)OC(C)(C)C)[C@H](C)C1COC (stereo not given in full) | 1.45 | 1.04 | 1.23 | -0.625 (inactive) | 0.189 | 0.366 | 0.0761 | 0.45 | 0.202 | 0.939 |
| COc1ccc([Si](C)(C)[C@@H]2[C@@H](CCO)O[C@]3(C(=O)N(Cc4cccc(N5CCCCC5=O)c4)c4ccccc43)[C@H]2C)cc1 | 1.06 | -0.0212 | 0.113 | -2.96 (inactive) | 1.04 | 0.971 | 0.319 | 1 | 0.404 | 0.764 |
| COC(=O)c1c2oc(c1C(=O)OC)C(=O)N[C@H](Cc1ccccc1)Cn1nncc1C1(CCCCC1)NC(=O)N[C@H](CO)CC2 | 0.0465 | 0.026 | -0.485 | -1.46 (inactive) | 0.0778 | 0.129 | 0.0246 | 0.402 | 0.452 | 0.006 |
| [N-]=[N+]=NCc1ccccc1[C@H]1OC(c2ccc(OCCCO)cc2)=N[C@@]1(Cc1ccccc1)C(=O)NCC(O)CO (stereo not given in full) | 1.27 | 0.847 | 1.21 | -0.807 (inactive) | 0.782 | 1.27 | -0.187 | -0.751 | -0.651 | 0.33 |
